According to PubChem BioAssay (NCI):
About 79,000 compounds went through this panel and 15% of them were active in at least one assay; those are over-represented in the sample as a whole. Activity calls are given as the source filed them. Rule as the data show it: active = growth inhibition above about 70%; inactive = the rest.

How the values were obtained:
[1] = NCI Yeast Anticancer Drug Screen. Data for the rad52 strain (AID 147);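 also: 0% = growth of vehicle-treated control cultures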; details: S. cerevisiae rad52 mutant growth inhibition, active compounds read high
How it was run: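 Read-out: growth inhibition versus vehicle-treated controls. Cells were a DNA repair-deficient yeast strain treated with compounds.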

[2] = NCI Yeast Anticancer Drug Screen. Data for the wt1 strain (AID 149);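 also: 0% = growth of vehicle-treated wt1 cultures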; details: S. cerevisiae wt1 strain (SPY 50644) growth inhibition, active compounds read high
How it was run: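 Readout: yeast growth inhibition, normalised to vehicle controls, in the wt1 strain exposed to test compounds.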

[3] = NCI Yeast Anticancer Drug Screen. Data for the rad50EPP+ strain (AID 151);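 also: 0% = growth of vehicle-treated control cultures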; details: S. cerevisiae rad50 mutant strain, active compounds read high
How it was run: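 Growth inhibition read against vehicle controls in rad50EPP+ yeast, a strain altered in DNA damage repair, after compound exposure.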

[4] = NCI Yeast Anticancer Drug Screen. Data for the mgt1 strain (AID 153); details: S. cerevisiae mgt1 mutant growth inhibition, active compounds read high
How it was run: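 mgt1 yeast grown with test compound; read-out is growth inhibition versus vehicle-treated cultures.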

[5] = NCI Yeast Anticancer Drug Screen. Data for the rad50 strain (AID 155);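 also: 0% = growth of vehicle-only cultures of the same strain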; details: S. cerevisiae rad50 strain growth inhibition, active compounds read high
How it was run: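 Compounds were tested on a yeast strain with an engineered DNA damage repair alteration; the reported value is growth inhibition normalised to vehicle treatment.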

[6] = NCI Yeast Anticancer Drug Screen. Data for the mec2-1 strain (AID 157); details: S. cerevisiae mec2-1 strain, active compounds read high
How it was run: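 Yeast mec2-1 mutant treated with compound. Readout: growth inhibition vs vehicle controls.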

[7] = NCI Yeast Anticancer Drug Screen. Data for the rad14 strain (AID 159);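 also: 0% = growth of vehicle-treated control cultures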; details: S. cerevisiae rad14 strain growth inhibition, active compounds read high
How it was run: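 Compound-treated yeast with a defined DNA-repair lesion; growth inhibition normalised to vehicle-treated cultures.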

[8] = NCI Yeast Anticancer Drug Screen. Data for the sgs1 mgt1 strain (AID 161);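 also: 0% = growth of cultures given vehicle only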; details: S. cerevisiae sgs1 mgt1 strain, active compounds read high
How it was run: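 Genetically altered yeast, compound exposure, growth inhibition relative to vehicle.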

[9] = NCI Yeast Anticancer Drug Screen. Data for the cln2 rad14 strain (AID 165);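 also: 0% = growth equal to vehicle treated cultures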; details: S. cerevisiae cln2 rad14 strain, active compounds read high
How it was run: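 cln2 rad14 yeast strain; compound exposure; growth inhibition read vs vehicle controls.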

[10] = NCI Yeast Anticancer Drug Screen. Data for the bub3 strain (AID 167); details: S. cerevisiae bub3 mutant strain, active compounds read high
How it was run: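 Growth of a checkpoint-deficient yeast mutant is measured after compound exposure. Values represent inhibition relative to vehicle.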

[11] = NCI Yeast Anticancer Drug Screen. Data for the wt2 strain (AID 169);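 also: 0% = growth of vehicle-treated yeast cultures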; details: S. cerevisiae wt2 strain growth inhibition, active compounds read high
How it was run: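 Read-out: growth inhibition versus vehicle-treated control cultures after compound exposure of the yeast strain.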

[12] = NCI Yeast Anticancer Drug Screen. Data for the mlh1 strain (AID 171);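 also: 0% = growth of vehicle-treated control cultures of the same strain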; details: S. cerevisiae mlh1 strain growth inhibition, active compounds read high
How it was run: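 Read-out: growth inhibition versus vehicle controls. Strain: engineered yeast with a defined DNA repair or cell cycle defect, compound-treated.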

[13] = NCI Yeast Anticancer Drug Screen. Data for the mlh1 rad18 strain (AID 175); details: S. cerevisiae mlh1 rad18 strain growth inhibition, active compounds read high
How it was run: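 Yeast w/ defined DNA-repair lesions; compound exposure; growth vs vehicle controls → % inhibition.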

[14] = NCI Yeast Anticancer Drug Screen. Data for the rad18 strain (AID 177); details: S. cerevisiae rad18 mutant growth inhibition, active compounds read high
How it was run: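 Readout: growth inhibition vs vehicle controls. Cells: genetically altered yeast strain, DNA repair defect.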

[15] = NCI Yeast Anticancer Drug Screen. Data for the CLN2oe strain (AID 163);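 also: 0% = growth of vehicle-only control cultures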; details: S. cerevisiae CLN2oe strain, active compounds read high
How it was run: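 Read-out: yeast growth inhibition, expressed relative to vehicle-only controls. The strain bears an engineered cell-cycle alteration.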

[16] = at 5.0 µM (retest, dose inferred, filed as 0.5)
[17] = at 50.0 µM (retest, dose inferred, filed as 5.0)

Measured: growth inhibition

CCOC(=O)COc1c(OC)cc(C2C3=C(COC3=O)Oc3cc4c(cc32)OCO4)cc1OC (stereo unspecified)
inactive: [1]; at 1.2 µM 2% | [1]; at 3.7 µM 1% | [1]; at 11.0 µM 0% | [1]; at 33.0 µM 8% | [1]; at 100.0 µM 23% | [2]; at 1.2 µM 1% | [2]; at 3.7 µM 2% | [2]; at 11.0 µM 4% | [2]; at 33.0 µM 3% | [2]; at 100.0 µM 6% | [3]; at 1.2 µM -2% | [3]; at 3.7 µM -16% | [3]; at 11.0 µM -22% | [3]; at 33.0 µM -11% | [3]; at 100.0 µM 15% | [4]; at 1.2 µM -3% | [4]; at 3.7 µM 2% | [4]; at 11.0 µM 0% | [4]; at 33.0 µM 16% | [4]; at 100.0 µM 8% | [5]; at 1.2 µM 1% | [5]; at 3.7 µM 0% | [5]; [16] -4% | [5]; at 11.0 µM 1% | [5]; at 33.0 µM 3% | [5]; [17] -1% | [5]; at 50.0 µM 2.85% | [5]; at 100.0 µM 8% | [6]; at 1.2 µM -1% | [6]; at 3.7 µM 0% | [6]; [16] -8% | [6]; at 11.0 µM -2% | [6]; at 33.0 µM 1% | [6]; [17] -4% | [6]; at 50.0 µM 26.8% | [6]; at 100.0 µM 17% | [7]; at 1.2 µM -3% | [7]; at 3.7 µM -3% | [7]; at 11.0 µM 0% | [7]; at 33.0 µM 4% | [7]; at 100.0 µM 15% | [8]; [16] -9% | [8]; [17] 19% | [8]; at 50.0 µM 14.7% | [9]; [16] -1% | [9]; [17] 29% | [10]; at 1.2 µM -4% | [10]; at 3.7 µM 0% | [10]; [16] -13% | [10]; at 11.0 µM 0% | [10]; at 33.0 µM 6% | [10]; [17] 19% | [10]; at 50.0 µM 28.2% | [10]; at 100.0 µM 13% | [11]; at 1.2 µM 0% | [11]; at 3.7 µM 0% | [11]; at 11.0 µM 1% | [11]; at 33.0 µM 3% | [11]; at 100.0 µM 12% | [12]; at 1.2 µM 1% | [12]; at 3.7 µM -1% | [12]; at 11.0 µM -1% | [12]; at 33.0 µM 2% | [12]; at 100.0 µM 12% | [13]; [16] -10% | [13]; [17] 49% | [13]; at 50.0 µM -4.55% | [14]; at 1.2 µM 0% | [14]; at 3.7 µM -2% | [14]; at 11.0 µM -11% | [14]; at 33.0 µM -2% | [14]; at 100.0 µM 3%
active: [9]; at 50.0 µM 71%

O=P(NC1CCCCC1)(OCc1ccccc1)OCc1ccccc1
inactive: [1]; at 1.2 µM -1% | [1]; at 3.7 µM 4% | [1]; at 11.0 µM 16% | [1]; at 33.0 µM 26% | [1]; at 100.0 µM 26% | [2]; at 1.2 µM 0% | [2]; at 3.7 µM 3% | [2]; at 11.0 µM 0% | [2]; at 33.0 µM 3% | [2]; at 100.0 µM 7% | [3]; at 1.2 µM 2% | [3]; at 3.7 µM 4% | [3]; at 11.0 µM 10% | [3]; at 33.0 µM 9% | [3]; at 100.0 µM 7% | [4]; at 1.2 µM -1% | [4]; at 3.7 µM 0% | [4]; at 11.0 µM 4% | [4]; at 33.0 µM 4% | [4]; at 100.0 µM 7% | [5]; at 1.2 µM 3% | [5]; at 3.7 µM 5% | [5]; [16] 8% | [5]; at 11.0 µM 11% | [5]; at 33.0 µM 19% | [5]; [17] 14% | [5]; at 100.0 µM 26% | [6]; at 1.2 µM 1% | [6]; at 3.7 µM 1% | [6]; [16] 5% | [6]; at 11.0 µM 7% | [6]; at 33.0 µM 10% | [6]; [17] 4% | [6]; at 50.0 µM 23.6% | [6]; at 100.0 µM 11% | [7]; at 1.2 µM -1% | [7]; at 3.7 µM -2% | [7]; at 11.0 µM 4% | [7]; at 33.0 µM 6% | [7]; at 100.0 µM 13% | [8]; [16] 7% | [8]; [17] 7% | [8]; at 50.0 µM 42.3% | [15]; at 1.2 µM 7% | [15]; at 3.7 µM 2% | [15]; at 11.0 µM 10% | [15]; at 33.0 µM 12% | [15]; at 100.0 µM 17% | [9]; [16] 15% | [9]; [17] 9% | [9]; at 50.0 µM -12.7% | [10]; at 1.2 µM 0% | [10]; at 3.7 µM 4% | [10]; [16] 3% | [10]; at 11.0 µM 3% | [10]; at 33.0 µM 5% | [10]; [17] 2% | [10]; at 50.0 µM 7.8% | [10]; at 100.0 µM 2% | [12]; at 1.2 µM -7% | [12]; at 3.7 µM 0% | [12]; at 11.0 µM 2% | [12]; at 33.0 µM 4% | [12]; at 100.0 µM 7% | [13]; [16] 3% | [13]; [17] 3% | [13]; at 50.0 µM 34.8% | [14]; at 1.2 µM -1% | [14]; at 3.7 µM 3% | [14]; at 11.0 µM 13% | [14]; at 33.0 µM 26% | [14]; at 100.0 µM 28%
active: [5]; at 50.0 µM 73.3%

CCCCOC(=O)Nc1ccc(C)c(NC(=O)OCCCC)c1
inactive: [1]; at 1.2 µM -4% | [1]; at 3.7 µM -1% | [1]; at 11.0 µM 15% | [1]; at 33.0 µM 26% | [1]; at 100.0 µM 34% | [2]; at 1.2 µM -6% | [2]; at 3.7 µM -2% | [2]; at 11.0 µM -7% | [2]; at 33.0 µM 46% | [2]; at 100.0 µM 12% | [3]; at 1.2 µM 2% | [3]; at 3.7 µM 5% | [3]; at 11.0 µM 27% | [3]; at 33.0 µM 36% | [3]; at 100.0 µM 44% | [4]; at 1.2 µM -9% | [4]; at 3.7 µM -8% | [4]; at 11.0 µM -4% | [4]; at 33.0 µM 8% | [4]; at 100.0 µM 18% | [5]; at 1.2 µM -5% | [5]; at 3.7 µM -3% | [5]; [16] 3% | [5]; at 11.0 µM 9% | [5]; at 33.0 µM 19% | [5]; at 100.0 µM 42% | [6]; at 1.2 µM -6% | [6]; at 3.7 µM -11%
active: [5]; [17] 78% | [5]; at 50.0 µM 89.9%
